Experimental data as given in PubChem BioAssay AID1159580 (chemical genetic matrix, 2015).
Hit rate of the full screen: of about 5,500 compounds, about 2,000 (36%) were called active. About 18% were inconclusive and are not listed. Cut-off read from the data, not from the text of the source: active = normalized growth mostly below about 0.91 (no sharp cut-off); inconclusive = no clear call, values can overlap the other calls; inactive = mostly above about 0.92. The list shows a part of the results.

Experiment: chemical genetic growth profiling, strain panel (AID 1159580);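 note: tested at 20 µM; growth read once vehicle control cultures reached saturation at 30 °C; 1 = growth at the plate median or of vehicle wells; lower values mean less growth of the strain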
Conditions: S. cerevisiae deletion strains, growth OD

Measured: normalized growth

O=C(Nc1ccncc1)c1cc(-c2ccccc2)oc1C(F)(F)F
inactive: locus YAR019C, strain CDC15, hits give low values 0.99 | locus YBL105C, strain PKC1, hits give low values 0.985 | locus YBR135W, strain CKS1, hits give low values 0.991 | locus YBR136W, strain MEC1, hits give low values 0.988 | locus YBR160W, strain CDC28, hits give low values 0.983 | locus YDL017W, strain CDC7, hits give low values 0.991 | locus YDL028C, strain MPS1, hits give low values 0.993 | locus YDL101C, strain DUN1, hits give low values 0.992 | locus YDL108W, strain KIN28, hits give low values 0.991 | locus YDL132W, strain cdc53, hits give low values 0.979 | locus YDL214C, strain PRR2, hits give low values 0.953 | locus YDR052C, strain DBF4, hits give low values 0.989 | locus YDR054C, strain cdc34, hits give low values 0.981 | locus YDR226W, strain ADK1, hits give low values 0.989 | locus YDR477W, strain SNF1, hits give low values 0.973 | locus YER123W, strain YCK3, hits give low values 0.946 | locus YER133W, strain GLC7, hits give low values 0.976 | locus YFL009W, strain cdc4, hits give low values 0.99 | locus YFL029C, strain CAK1, hits give low values 0.984 | locus YFR003C, strain YPI1, hits give low values 0.99 | locus YFR019W, strain FAB1, hits give low values 0.993 | locus YFR028C, strain CDC14, hits give low values 0.984 | locus YGR040W, strain KSS1, hits give low values 0.962 | locus YGR052W, strain FMP48, hits give low values 1 | locus YGR092W, strain DBF2, hits give low values 0.949 | locus YHR030C, strain SLT2, hits give low values 1 | locus YHR079C, strain IRE1, hits give low values 0.941 | locus YHR082C, strain KSP1, hits give low values 1.01 | locus YHR205W, strain SCH9, hits give low values 0.998 | locus YIL147C, strain SLN1, hits give low values 0.994 | locus YJL095W, strain BCK1, hits give low values 0.991 | locus YJL128C, strain PBS2, hits give low values 0.958 | locus YJL157C, strain FAR1, hits give low values 0.952 | locus YJR016C, strain ILV3, hits give low values 0.988 | locus YJR066W, strain TOR1 (second series), hits give low values 0.937 | locus YJR066W, strain TOR1, hits give low values 1.03 | locus YKL048C, strain ELM1, hits give low values 0.976 | locus YKL067W, strain YNK1, hits give low values 0.968 | locus YKL101W, strain HSL1, hits give low values 0.977 | locus YKL193C, strain SDS22, hits give low values 0.988 | locus YKL203C, strain TOR2, hits give low values 1.04 | locus YLR133W, strain CKI1, hits give low values 0.975 | locus YLR403W, strain SFP1, hits give low values 0.987 | locus YML070W, strain DAK1, hits give low values 0.951 | locus YMR001C, strain CDC5, hits give low values 0.996 | locus YMR205C, strain PFK2 (second series), hits give low values 0.973 | locus YMR277W, strain FCP1, hits give low values 0.993 | locus YNL006W, strain LST8, hits give low values 0.992 | locus YNL020C, strain ARK1, hits give low values 0.985 | locus YNL161W, strain CBK1, hits give low values 0.982 | locus YNL183C, strain NPR1, hits give low values 0.965 | locus YNL207W, strain RIO2, hits give low values 0.98 | locus YNL222W, strain SSU72, hits give low values 0.977 | locus YNL307C, strain MCK1 (second series), hits give low values 0.976 | locus YOL078W, strain AVO1, hits give low values 0.988 | locus YOL136C, strain PFK27, hits give low values 0.953 | locus YOR061W, strain CKA2, hits give low values 0.991 | locus YOR119C, strain RIO1, hits give low values 1.03 | locus YOR231W, strain MKK1, hits give low values 0.908 | locus YOR329C, strain SCD5, hits give low values 0.998 | locus YPL031C, strain PHO85, hits give low values 0.964 | locus YPL153C, strain RAD53, hits give low values 0.959 | locus YPL204W, strain HRR25, hits give low values 0.953 | locus YPL209C, strain IPL1, hits give low values 0.976 | locus YPL256C, strain CLN2, hits give low values 0.868 | locus YPR025C, strain CCL1, hits give low values 0.99 | locus YPR106W, strain ISR1, hits give low values 0.979 | locus YPR111W, strain DBF20, hits give low values 0.98 | strain NNK1, hits give low values 0.993 | strain TSCII, hits give low values 0.989
active: locus YLR113W, strain HOG1, hits give low values 0.843
